ClpP mod – qHTS Assay for Activators of ClpP; Potency, µM (highest dose often 57.5 µM), inactives show top-dose activity change, negative = active; AID 651965, 2013; ATP-dependent Clp protease proteolytic subunit (Bacillus subtilis (strain 168)), P80244; 340,000 compounds, 1.9% hits; purified B. subtilis ClpP, FRET peptide cleavage, 20 min; active = well fitted falling curve with a large enough effect; inconclusive = small, poorly fitted or top-dose-only effect; inactive = no such curve, though single readings can be large or run the other way; also: the source files actives as falling curves though it sought activators and does not explain the sign; nearly all actives have a fitted effect of over 65% in size
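ClpP 10 microg/mL final, pH 8 Tris/KCl buffer with BSA, glycerol, Tween-20; compound pinned in; FRET-FV substrate; RT 20 min; Ex320/Em430; ΔFRET vs ADEP 5.8 microM, DMSO, no enzyme.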
TDP1 cell CPT – growth inhibition of DT40 Tdp1-/-;hTDP1 cells with camptothecin (screen for TDP1 inhibitors); chicken DT40 Tdp1-/-;hTDP1 cells + 20 nM CPT, ATP luminescence, 48 h; Potency, µM (highest dose often 46.2 µM), for the others: top-dose activity change, negative = growth inhibition, actives largely listed as inhibitors; 420,000 compounds, 12% hits; AID 686979; also: % is scaled to controls: 0 for no effect and ±100 for the full control effect; nearly all actives have a fitted effect of over 55% in size
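Chicken DT40 Tdp1-/- cells complemented with human TDP1, 400 cells/well, exposed to compounds plus 20 nM camptothecin for at least 48 h at 37 C; viability read as ATP content by CellTiter-Glo luminescence.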
DT40 TDP1 no CPT – qHTS for Inhibitors of human tyrosyl-DNA phosphodiesterase 1 (TDP1): qHTS in cells in absence of CPT. DT40 Tdp1-/- hTDP1 cells, no CPT, ATP luminescence, 48 h. Potency, µM (titrated, usually from 46.2 µM), for inactives: top-dose activity change, negative = growth inhibition, most hits filed as inhibitors. 420,000 compounds, 15% hits. AID 686978, 2013; also: % is scaled to controls: 0 for no effect and ±100 for the full control effect; nearly all actives have a fitted effect of over 55% in size
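Growth kinetics read by CellTiter-Glo luminescence after ≥48 hr at 37 °C. Cells: DT40 Tdp1-/- stably carrying human TDP1, 400 per well, compound exposure in the absence of CPT (DMSO vehicle).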
TDP1 block – inhibitors of human tyrosyl-DNA phosphodiesterase TDP1 | Q9NUW8 | recombinant TDP1, AlphaScreen DNA substrate cleavage | Potency, µM (top dose mostly 130 µM), for the others: at the highest dose activity change, negative = inhibition, most hits filed as inhibitors | 350,000 compounds, 0.28% hits | AID 485290; also: % is scaled to controls: 0 for no effect and ±100 for the full control effect; nearly all actives have a fitted effect of over 40% in size
Target sequence (Q9NUW8 whole entry, looked up): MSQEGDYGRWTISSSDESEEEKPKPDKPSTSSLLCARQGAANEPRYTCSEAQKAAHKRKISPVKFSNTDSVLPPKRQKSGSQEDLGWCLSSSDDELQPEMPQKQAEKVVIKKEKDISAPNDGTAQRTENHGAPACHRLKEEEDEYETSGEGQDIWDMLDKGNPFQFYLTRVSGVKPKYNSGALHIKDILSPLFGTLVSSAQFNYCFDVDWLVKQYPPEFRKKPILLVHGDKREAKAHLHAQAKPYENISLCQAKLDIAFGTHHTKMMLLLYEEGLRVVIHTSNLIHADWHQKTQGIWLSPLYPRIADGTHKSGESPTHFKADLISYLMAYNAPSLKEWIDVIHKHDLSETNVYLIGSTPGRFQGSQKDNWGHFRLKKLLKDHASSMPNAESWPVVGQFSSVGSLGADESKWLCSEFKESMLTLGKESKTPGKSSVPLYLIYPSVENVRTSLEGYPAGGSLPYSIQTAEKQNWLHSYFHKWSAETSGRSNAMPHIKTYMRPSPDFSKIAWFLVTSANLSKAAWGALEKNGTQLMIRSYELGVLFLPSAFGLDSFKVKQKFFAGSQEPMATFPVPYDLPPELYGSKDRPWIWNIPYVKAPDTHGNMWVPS
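Compounds were preincubated with Tdp1 (1 nM final) for 15 min at room temperature before substrate (15 nM final) started a 5 min reaction; beads (10 ug/ml final) were then added for 10 min before AlphaScreen detection.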
Numbers without * were called inactive; ? = inconclusive; . = not tested or not shown. In the library only some 17% were active in any assay of this set; here they are far more common. Unless noted, calls follow the shape of the dose curve; as a rule, active = well fitted curve in the direction sought with a large enough effect; inconclusive = small, poorly fitted or top-dose-only effect, or another doubt; inactive = no such curve, though single readings can be large; an effect the other way counts as inactive or inconclusive. Potency is read from the fitted curve at half-maximal effect.

SMILES	ClpP mod	TDP1 cell CPT	DT40 TDP1 no CPT	TDP1 block
COc1ccc(-n2ncc3c(=O)n(CC(=O)N(C(C)C)C(C)C)cnc32)cc1	.	3%	-10%	.
CC(C)(C)c1onc(OCP(=O)(O)O)c1CC(N)C(=O)O (stereo unspecified)	.	.	.	6%
S=c1[nH]nc(-c2cccs2)n1/N=C/c1c(Cl)cccc1Cl	-2%	-17%	13%	5%
CCCCn1c(N)c(S(=O)(=O)c2ccc(C)cc2)c2nc3ccccc3nc21	.	-101%	?	0%
COc1ccc(OC)c(NC(=O)CSc2nc3c(c(=O)n(C)c(=O)n3C)n2C)c1	1%	-26%	-7%	0%
COc1ccc(C2c3c(ncn(CCN4CCOCC4)c3=N)Oc3ccc4ccccc4c32)cc1 (stereo unspecified)	2%	?	18µM*	10%
CCCc1nn(C)c2c(=O)[nH]c(-c3ccccc3OCC)nc12	20µM*	7%	-3%	1%
CCCN(CCC)CCCNC(=O)Cn1cnc2onc(-c3ccc(F)cc3)c2c1=O	2%	-14%	-25%	4%
COc1ccc(CC(=O)Nc2ccccc2C(F)(F)F)cc1S(=O)(=O)N1CCOCC1	2%	-2%	-17%	.
CC(C)(C)c1ccc(C(=O)Nc2cc(-c3ccccc3)nn2-c2ccccc2)cc1	?	-25%	?	-3%
CSc1ncnc2c1ncn2CCCNCc1ccccn1	-1%	4%	1%	.
COc1ccc(N2CCN(C(=O)c3ccc(COc4ccc([N+](=O)[O-])cc4)o3)CC2)cc1	1%	10µM*	10µM*	9%
O=C(/C(C=Nc1ccc(F)cc1)=C(/O)c1ccco1)C(F)(F)F	25µM*	-5%	-19%	1%
CCCOC(=O)C[N+](C)(C)CCOC1CC2CCC1(C)C2(C)C (stereo unspecified)	0%	8.2µM*	4.6µM*	-4%
COc1ccc(NC(=O)CSc2ccc3nnc(CCNC(=O)c4ccccc4)n3n2)cc1OC	-2%	1%	-3%	1%
CCOC(=O)c1c(CN2CCCCC2)n(C)c2cc(Br)c(O)cc12	-3%	2.3µM*	9.2µM*	4%
CC1CC1C(=O)Nc1nc(-c2cccs2)c(-c2cccs2)s1 (stereo unspecified)	?	?	?	0%
COc1ccc(OC)c(-n2c(SCC(=O)NCC3CCCO3)nc3ccccc3c2=O)c1 (stereo unspecified)	-1%	-13%	-11%	-1%
COC(=O)c1sc2nc(N3CCCCC3)c3c(c2c1N)CCCC3	10µM*	-15%	-28%	0%
CCOCCn1c(CN2CCN(c3ccc(F)cc3)CC2)nc2c1c(=O)n(C)c(=O)n2C	0%	13µM*	18µM*	4%
c1ccc(CC2CCN(c3nc4ccccc4n4nnnc34)CC2)cc1	16µM*	-25%	?	-3%
CC(C)(C)OC(=O)NCc1ccc(NC(=O)c2nc[nH]c2C(=O)Nc2cc(Br)ccc2F)cc1	-15%	10µM*	13µM*	.
Cc1ccc2nc(-c3ccc(NC(=S)NC4CC(C)(C)NC(C)(C)C4)cc3)sc2c1	.	3.7µM*	6.5µM*	0%
O=C(Nc1ccc(-c2nc3ccccc3o2)c(O)c1)c1ccccc1	-5%	?	18µM*	5%
CCOC(=O)c1nc(Nc2ccc(Nc3ccccc3)cc2)c2ccccc2n1	0%	13µM*	7.3µM*	7%
Cc1ccccc1N1CCN(C2CCCN(C(=O)c3cn4cccc(C)c4n3)C2)CC1 (stereo unspecified)	-8%	23µM*	8.2µM*	.
O=C(OCc1ccccc1)N1CCN(C(c2ccnc3ccccc23)c2nnnn2-c2ccc3c(c2)OCCO3)CC1 (stereo unspecified)	-3%	23µM*	8.2µM*	.

Screening results (PubChem BioAssay)
